Measurements reported in PubChem BioAssay (NCATS).
Results filed as inconclusive are left out. The source made the active and inactive calls. Unless noted, calls come from the whole dose curve; as a rule, active = well fitted curve in the direction sought with a large enough effect; inconclusive = small, poorly fitted or top-dose-only effect, or another doubt; inactive = no such curve, though single readings can be large; an effect the other way counts as inactive or inconclusive.

Columns and labels:
[1] = biological target: Calcium and integrin-binding protein 1 (Homo sapiens) (UniProt Q99828); assay: Primary qHTS for Identification of Calcium Integrin Binding Protein 1 (CIB1) Competitor (AID 1508620);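 note: GST tagged CIB1 binding a fluorescein labelled alphaIIb integrin peptide tracer; top concentration of the series differs between compounds; % is set by controls: 0 for no effect and ±100 for the full control effect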
Calcium and integrin-binding protein 1 (Homo sapiens), sequence (Q99828 whole entry, looked up): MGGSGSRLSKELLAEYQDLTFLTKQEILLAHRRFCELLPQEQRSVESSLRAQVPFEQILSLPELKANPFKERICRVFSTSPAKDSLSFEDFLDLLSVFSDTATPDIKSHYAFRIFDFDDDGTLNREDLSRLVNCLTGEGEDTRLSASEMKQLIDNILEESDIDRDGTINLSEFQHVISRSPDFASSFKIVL
Procedure, shortened: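 Fluorescence polarization competition: GST-tagged CIB1 (1 uM final) preincubated with compound 15 min at room temperature, then FITC-labelled alphaIIb peptide (100 nM final) added. After 15 min at room temperature, polarization read at Ex 480/Em 540.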

[2] = biological target: Lysosomal acid glucosylceramidase (Homo sapiens) (UniProt P04062); assay: Glucocerebrosidase-p2 (AID 348; in the data active = potency below about 10 µM; note: potency is the fitted concentration of half-maximal effect); conditions: purified GBA, blue fluorogenic substrate, 40 min
Lysosomal acid glucosylceramidase (Homo sapiens), sequence (P04062 whole entry, looked up): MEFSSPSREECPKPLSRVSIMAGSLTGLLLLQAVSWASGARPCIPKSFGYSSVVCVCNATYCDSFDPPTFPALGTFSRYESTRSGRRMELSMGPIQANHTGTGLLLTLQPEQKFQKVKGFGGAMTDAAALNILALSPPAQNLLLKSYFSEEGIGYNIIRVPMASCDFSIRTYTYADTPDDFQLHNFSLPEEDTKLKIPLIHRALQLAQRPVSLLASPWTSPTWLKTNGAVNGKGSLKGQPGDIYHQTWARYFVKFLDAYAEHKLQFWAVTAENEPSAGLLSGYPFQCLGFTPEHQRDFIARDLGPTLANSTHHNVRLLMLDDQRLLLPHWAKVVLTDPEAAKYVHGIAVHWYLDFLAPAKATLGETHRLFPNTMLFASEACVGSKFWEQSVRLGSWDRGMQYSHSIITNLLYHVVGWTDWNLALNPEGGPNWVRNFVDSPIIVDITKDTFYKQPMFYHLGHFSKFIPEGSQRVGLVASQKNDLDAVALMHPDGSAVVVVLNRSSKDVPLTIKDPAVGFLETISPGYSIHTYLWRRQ
Procedure, shortened: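 Compounds titrated from 0.6 nM upwards against 0.2 nM enzyme in pH 5.9 citric acid/KH2PO4, taurocholate, tween-20; blue fluorogenic substrate 80 uM, 40 min room temperature, stopped and read Ex 365/Em 440 for AC50.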

[3] = biological target: Glucocorticoid receptor (Homo sapiens) (UniProt P04150); assay: GR-GFP Redistribution (AID 450;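 active = compounds whose dose series gives a full or clear partial fitted curve of increased nuclear translocation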; note: potency is the fitted concentration of half-maximal effect); conditions: U2OS GR-GFP nuclear translocation, laser cytometry, 2 h
Glucocorticoid receptor (Homo sapiens), sequence (P04150 whole entry, looked up, the tested form may be a part): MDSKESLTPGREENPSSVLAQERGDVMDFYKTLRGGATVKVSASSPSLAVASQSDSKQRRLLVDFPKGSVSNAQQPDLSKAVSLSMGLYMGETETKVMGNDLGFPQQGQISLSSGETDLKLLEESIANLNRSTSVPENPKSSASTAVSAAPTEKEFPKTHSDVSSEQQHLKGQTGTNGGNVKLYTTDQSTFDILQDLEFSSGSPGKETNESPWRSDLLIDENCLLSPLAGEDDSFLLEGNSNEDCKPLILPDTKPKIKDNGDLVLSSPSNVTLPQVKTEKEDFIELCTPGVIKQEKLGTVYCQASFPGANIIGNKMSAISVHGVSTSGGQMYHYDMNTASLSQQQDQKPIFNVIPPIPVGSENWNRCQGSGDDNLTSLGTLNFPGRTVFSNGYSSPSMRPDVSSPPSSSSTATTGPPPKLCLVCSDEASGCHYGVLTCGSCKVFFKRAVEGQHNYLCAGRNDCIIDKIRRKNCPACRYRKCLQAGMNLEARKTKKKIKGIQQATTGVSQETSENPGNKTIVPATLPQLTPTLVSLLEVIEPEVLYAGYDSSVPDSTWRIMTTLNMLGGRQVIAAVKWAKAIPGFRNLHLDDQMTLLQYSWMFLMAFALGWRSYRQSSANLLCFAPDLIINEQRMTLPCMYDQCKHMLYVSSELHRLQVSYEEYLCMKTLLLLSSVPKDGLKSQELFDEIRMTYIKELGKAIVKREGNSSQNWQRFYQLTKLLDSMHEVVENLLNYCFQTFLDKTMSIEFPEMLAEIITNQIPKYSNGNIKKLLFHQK

[4] = biological target: Glucocorticoid receptor (Homo sapiens) (UniProt P04150); assay: GR-EFC Redistribution (AID 451; calls by dose curve; note: potency is the fitted concentration of half-maximal effect); conditions: CHO-K1 GR-EFC translocation, beta-gal luminescence, 2 h
Procedure, shortened: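 CHO-K1 cells expressing nuclear EA and GR-ED fragments of b-gal; compounds titrated up to 46 uM final, 2 h at 37 C. GR nuclear translocation read as complemented b-gal luminescence after 1 h RT detection.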

[5] = biological target: Mitogen-activated protein kinase 10 (Mus musculus) (UniProt Q61831); assay: JNK3 AlphaScreen Assay (AID 530; active = well fitted curve in either direction with a large enough effect, not every such curve was filed as active;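 note: kinase came from lysate of stimulated human HepG2 cells; signal reports phosphorylation of biotinylated GST-cJun 1-79 at Ser73 with 10 µM ATP; % is set by controls: 0 for no effect and ±100 for the full control effect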)
Procedure, shortened: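 qHTS format: compounds tested as titrations against IL-1beta/TNF-alpha-activated HepG2 lysate JNK3 with biotin-GST-cJun substrate and 10 uM ATP at room temperature. Loss of anti-phospho-cJun AlphaScreen signal indicates inhibition.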

[6] = Confirmation and Secondary Assay for Modulators of Hemoglobin Beta Chain Splicing at IVS2 654 locus (AID 910);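 note: HeLa cells stably carrying EGFP split by mutant beta-globin IVS2-654 intron; % of control where 0% means no effect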
Procedure, shortened: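 HeLa cells stably expressing EGFP interrupted by β-globin IVS2-654 intron, seeded overnight in Opti-MEM/2% FCS, then treated 2 days at 37 °C. Restored splicing read as total peak GFP intensity per well by laser scanning cytometry (488 nm excitation, 500–520 nm emission); 500 nM antisense PNA as control.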

[7] = Confirmation and Secondary Assay for Modulators of Hemoglobin Beta Chain Splicing at IVS2 705 locus (AID 930);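 note: HeLa cells stably expressing the EGFP-705 splicing reporter; GFP fluorescence per well restored by corrected splicing of the IVS2-705 intron in EGFP; % of control where 0% means no effect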
Procedure, shortened: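 Fluorescence gain (488 nm laser, 500-520 nm PMT) reflects restored correct splicing of a mutant IVS2-705 intron inside EGFP in stably transfected HeLa cells after 2-day compound treatment.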

[8] = qHTS Assay for Lipid Storage Modulators (AID 1519; calls by dose curve); conditions: Drosophila S3 cells, BODIPY lipid droplet/cell ratio, laser cytometry, cells loaded with oleic acid; for activity change, negative = inhibition: at 57.5 µM (top of the series)
Procedure, shortened: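 Cells seeded at 5,000 per well were treated with compounds over a concentration series and loaded with oleic acid (400 uM, as added). Lipid droplet fluorescence (488 nm excitation, 500-530 nm channel) was read by laser-scanning cytometry and normalized to 20 uM Triacsin C.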

[9] = Primary qHTS for small molecule stabilizers of the endoplasmic reticulum resident proteome: Secreted ER Calcium Modulated Protein (SERCaMP) assay (AID 1508630); note: % is set by controls: 0 for no effect and ±100 for the full control effect
Procedure, shortened: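 GLuc-SERCaMP-expressing SH-SY5Y cells, pretreated 16 h with compound, are challenged with thapsigargin to empty ER calcium stores; after 4 h, coelenterazine is added directly to the medium and luminescence is imaged.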

[10] = AP1 Signaling Pathway (AID 357; active = well fitted curve in either direction with a large enough effect, not every such curve was filed as active;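 note: ME-180 reporter cells stimulated with EGF at its EC50 level; % is set by controls: 0 for no effect and ±100 for the full control effect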); conditions: ME-180 AP-1-bla reporter, EGF-induced, beta-lactamase ratio, 5 h; at 7.69 µM (top of the series) unless noted
Procedure, shortened: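 Read-out was the 460nm/530nm emission ratio (excitation 405nm) after CCF4 loading for 2.5 hours at room temperature. Cells carried an AP-1-driven beta-lactamase reporter, were stimulated with EC50 EGF plus compound for 5 hours, and AC50 values came from titrations.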

[11] = biological target: Cytochrome P450 1A2 (Homo sapiens) (UniProt P05177); assay: p450-cyp1a2 (AID 410; calls by dose curve; note: potency is the fitted concentration of half-maximal effect)
Cytochrome P450 1A2 (Homo sapiens), sequence (P05177 whole entry, looked up): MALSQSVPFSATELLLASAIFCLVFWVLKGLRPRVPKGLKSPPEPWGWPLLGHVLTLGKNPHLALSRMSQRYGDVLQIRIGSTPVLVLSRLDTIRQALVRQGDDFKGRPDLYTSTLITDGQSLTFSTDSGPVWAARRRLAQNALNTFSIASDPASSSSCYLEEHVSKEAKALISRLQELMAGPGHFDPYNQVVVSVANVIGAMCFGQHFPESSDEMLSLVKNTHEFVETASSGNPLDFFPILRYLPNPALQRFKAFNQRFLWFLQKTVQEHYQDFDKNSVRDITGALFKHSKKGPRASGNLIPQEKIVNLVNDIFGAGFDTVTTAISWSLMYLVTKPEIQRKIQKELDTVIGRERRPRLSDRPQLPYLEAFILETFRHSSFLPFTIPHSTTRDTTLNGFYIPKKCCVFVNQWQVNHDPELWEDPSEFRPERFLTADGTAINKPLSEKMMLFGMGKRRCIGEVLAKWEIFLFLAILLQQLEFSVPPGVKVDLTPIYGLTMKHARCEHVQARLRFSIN
Procedure, shortened: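 Inhibition was calculated relative to 57 uM furafylline (full inhibition). The reaction used human CYP1A2 at 20nM with Luciferin-ME at its Km, 100uM, driven by an NADPH-regenerating system for 60 min at room temperature.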

[12] = NFAT Signaling Pathway (AID 444; active = well fitted curve in either direction with a large enough effect, not every such curve was filed as active); conditions: Jurkat NFAT-bla M1, carbachol, beta-lactamase ratio, 5 h; at 7.69 µM (top of the series) unless noted
Procedure, shortened: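 Jurkat cells with NFAT-driven β-lactamase reporter and co-expressed M1 receptor, stimulated with carbachol (final 1 uM, ~EC50), compound titration, 5 h at 37 °C. CCF4 loaded 1 h at RT; 460/530 nm ratio gave %activity and AC50.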

[13] = Stat Signaling Pathway (AID 446; active = well fitted curve in either direction with a large enough effect, not every such curve was filed as active); conditions: ME-180 (cervical carcinoma) SIE beta-lactamase reporter, IL-6 stimulated, 5 h; at 7.69 µM (top of the series) unless noted
Procedure, shortened: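 IL-6/STAT signaling read in ME-180 cells via an SIE beta-lactamase reporter. Stimulus was 40 pM IL-6 (its AC50) for 5 hrs, so both activation and inhibition register.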

[14] = biological target: Cytochrome P450 3A4 (Homo sapiens) (UniProt P08684); assay: qHTS Assay for Activators of Cytochrome P450 3A4 (AID 885); note: nearly all actives have a fitted effect of over 65% in size
Cytochrome P450 3A4 (Homo sapiens), sequence (P08684 whole entry, looked up): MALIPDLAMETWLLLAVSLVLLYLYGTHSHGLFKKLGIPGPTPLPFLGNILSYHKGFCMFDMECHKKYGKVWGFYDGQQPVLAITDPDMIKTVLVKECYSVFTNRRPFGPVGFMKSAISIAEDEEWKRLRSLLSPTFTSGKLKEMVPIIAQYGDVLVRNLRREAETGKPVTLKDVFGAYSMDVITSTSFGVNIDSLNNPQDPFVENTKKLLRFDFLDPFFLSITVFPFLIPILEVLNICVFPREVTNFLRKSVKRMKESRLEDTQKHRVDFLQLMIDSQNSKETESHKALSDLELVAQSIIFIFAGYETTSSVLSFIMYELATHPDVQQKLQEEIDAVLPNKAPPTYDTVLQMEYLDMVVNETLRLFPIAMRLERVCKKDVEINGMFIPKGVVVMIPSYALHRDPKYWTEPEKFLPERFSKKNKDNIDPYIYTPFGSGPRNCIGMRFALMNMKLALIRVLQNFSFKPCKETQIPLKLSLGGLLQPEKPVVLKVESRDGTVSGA
Procedure, shortened: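 Quantitative HTS format: compounds preincubated with 20nM human CYP3A4 and Luciferin-PPXE substrate at KM, reaction started by NADPH regeneration, stopped after 60 min, luciferase luminescence read 20 min later.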

[15] = biological target: Cytochrome P450 2C19 (Homo sapiens) (UniProt P33261); assay: qHTS Assay for Inhibitors and Substrates of Cytochrome P450 2C19 (AID 899); note: potency is the fitted concentration of half-maximal effect; nearly all actives have a fitted effect of over 60% in size
Cytochrome P450 2C19 (Homo sapiens), sequence (P33261 whole entry, looked up): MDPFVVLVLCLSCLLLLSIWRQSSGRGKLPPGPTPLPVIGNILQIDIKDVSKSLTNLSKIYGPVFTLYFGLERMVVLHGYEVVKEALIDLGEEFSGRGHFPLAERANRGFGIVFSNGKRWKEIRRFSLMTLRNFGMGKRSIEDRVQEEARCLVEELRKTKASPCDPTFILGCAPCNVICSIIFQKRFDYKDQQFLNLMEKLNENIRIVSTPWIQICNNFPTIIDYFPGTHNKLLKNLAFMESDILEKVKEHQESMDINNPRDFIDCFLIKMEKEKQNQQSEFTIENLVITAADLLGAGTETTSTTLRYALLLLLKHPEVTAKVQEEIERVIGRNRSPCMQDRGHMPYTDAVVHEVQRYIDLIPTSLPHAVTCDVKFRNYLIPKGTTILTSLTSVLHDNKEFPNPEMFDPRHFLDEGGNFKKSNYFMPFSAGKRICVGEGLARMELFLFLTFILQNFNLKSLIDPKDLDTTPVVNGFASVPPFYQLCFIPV
Procedure, shortened: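 Signal comes from luciferase acting on luciferin released by CYP2C19-mediated hydroxylation of Luciferin-H EGE, 10uM (KM). Assay mix: 5nM enzyme, 50mM KPO4; 60 min at 37C with NADPH regeneration. Data normalized against 57uM ketoconazole.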

[16] = biological target: Dual specificity protein kinase CLK4 (Homo sapiens) (UniProt Q9HAZ1); assay: qHTS Assay for Inhibitors of CDC-like Kinase 4 (Kinase-Glo Assay) (AID 1770); note: potency is the fitted concentration of half-maximal effect; nearly all actives have a fitted effect of over 65% in size
Dual specificity protein kinase CLK4 (Homo sapiens), sequence (Q9HAZ1 whole entry, looked up): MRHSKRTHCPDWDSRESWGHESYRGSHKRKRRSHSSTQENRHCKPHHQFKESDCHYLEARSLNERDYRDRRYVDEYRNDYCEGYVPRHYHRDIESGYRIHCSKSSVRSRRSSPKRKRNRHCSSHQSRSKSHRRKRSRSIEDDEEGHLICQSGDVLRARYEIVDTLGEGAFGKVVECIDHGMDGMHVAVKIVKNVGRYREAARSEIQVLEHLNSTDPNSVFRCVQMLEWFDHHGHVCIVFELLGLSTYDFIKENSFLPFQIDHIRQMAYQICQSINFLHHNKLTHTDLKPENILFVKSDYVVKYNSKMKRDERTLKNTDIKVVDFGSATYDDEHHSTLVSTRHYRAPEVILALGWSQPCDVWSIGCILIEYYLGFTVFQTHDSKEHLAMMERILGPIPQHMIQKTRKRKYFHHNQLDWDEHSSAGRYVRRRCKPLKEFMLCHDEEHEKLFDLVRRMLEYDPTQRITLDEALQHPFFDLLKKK
Procedure, shortened: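 Luminescent ATP-depletion read-out (Kinase-Glo) after 4.5 h room-temperature reaction of Clk4 (25 nM final) with RS peptide (100 uM) and ATP (1 uM), pH 7.5 Tris buffer with MgCl2 and DTT.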

[17] = biological target: Dual specificity protein kinase CLK4 (Homo sapiens) (UniProt Q9HAZ1); assay: qHTS Assay for Inhibitors of CDC-like Kinase 4 (ADP-Glo Assay) (AID 1771); note: potency is the fitted concentration of half-maximal effect; nearly all actives have a fitted effect of over 70% in size
Procedure, shortened: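 Kinase reaction: Clk4 at 25 nM, RS repeat peptide substrate at 100 uM, ATP at 1 uM, 1 hr, room temperature. Product ADP detected as luciferase signal via ADP-Glo.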

[18] = biological target: Dual specificity protein kinase CLK4 (Homo sapiens) (UniProt Q9HAZ1); assay: qHTS Assay for Inhibitors of CDC-like Kinase 4 (ADP-FP Assay) (AID 1795); note: potency is the fitted concentration of half-maximal effect; nearly all actives have a fitted effect of over 60% in size
Procedure, shortened: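 Kinase activity was measured as ADP production using Transcreener orange tracer (4 nM) and ADP antibody (1 ug/mL) fluorescence polarization, with ADP calculated from a calibration curve. The 1 h reaction contained 6.25 nM Clk4, 1 uM ATP and 100 uM RS peptide at pH 7.5 with Mg2+.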

[19] = biological target: Ubiquitin carboxyl-terminal hydrolase 1 (Homo sapiens) (UniProt O94782); assay: Inhibitors of USP1/UAF1: Pilot qHTS (AID 504865);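 note: rhodamine fluorescence freed from ubiquitin-rhodamine substrate followed over time; top concentration of the series differs between compounds; % is set by controls: 0 for no effect and ±100 for the full control effect; nearly all actives have a fitted effect of over 35% in size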
Ubiquitin carboxyl-terminal hydrolase 1 (Homo sapiens), sequence (O94782 whole entry, looked up): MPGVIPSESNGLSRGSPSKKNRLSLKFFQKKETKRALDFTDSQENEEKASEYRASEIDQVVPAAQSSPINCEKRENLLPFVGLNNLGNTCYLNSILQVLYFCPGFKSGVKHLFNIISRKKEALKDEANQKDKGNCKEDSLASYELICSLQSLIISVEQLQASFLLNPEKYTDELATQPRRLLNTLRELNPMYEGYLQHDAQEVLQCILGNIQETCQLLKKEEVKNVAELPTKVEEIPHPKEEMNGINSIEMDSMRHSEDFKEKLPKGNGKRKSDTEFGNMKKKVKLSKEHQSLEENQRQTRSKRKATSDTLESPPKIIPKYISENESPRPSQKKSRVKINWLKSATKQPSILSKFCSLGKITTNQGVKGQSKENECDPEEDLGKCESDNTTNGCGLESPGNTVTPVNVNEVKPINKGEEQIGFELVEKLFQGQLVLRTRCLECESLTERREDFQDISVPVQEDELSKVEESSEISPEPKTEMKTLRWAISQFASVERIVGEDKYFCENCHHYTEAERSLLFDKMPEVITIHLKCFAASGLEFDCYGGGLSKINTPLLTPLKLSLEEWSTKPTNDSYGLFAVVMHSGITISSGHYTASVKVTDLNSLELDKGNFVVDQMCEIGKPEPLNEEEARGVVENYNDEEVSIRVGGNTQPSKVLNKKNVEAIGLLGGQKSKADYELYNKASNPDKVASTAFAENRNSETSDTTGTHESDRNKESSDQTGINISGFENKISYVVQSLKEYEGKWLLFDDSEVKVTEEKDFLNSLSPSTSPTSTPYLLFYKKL
Procedure, shortened: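 Deubiquitinase activity followed as kinetic rhodamine fluorescence release from 150 nM Ub-Rho. 1 nM USP1/UAF1 with compound, after 15 min room-temperature preincubation, in HEPES pH 7.8 buffer containing TCEP, EDTA, BSA and Tween-20.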

[20] = biological target: Cytochrome P450 2C9 (Homo sapiens) (UniProt P11712); assay: qHTS Assay for Inhibitors and Substrates of Cytochrome P450 2C9 (AID 883); note: potency is the fitted concentration of half-maximal effect; nearly all actives have a fitted effect of over 60% in size
Cytochrome P450 2C9 (Homo sapiens), sequence (P11712 whole entry, looked up): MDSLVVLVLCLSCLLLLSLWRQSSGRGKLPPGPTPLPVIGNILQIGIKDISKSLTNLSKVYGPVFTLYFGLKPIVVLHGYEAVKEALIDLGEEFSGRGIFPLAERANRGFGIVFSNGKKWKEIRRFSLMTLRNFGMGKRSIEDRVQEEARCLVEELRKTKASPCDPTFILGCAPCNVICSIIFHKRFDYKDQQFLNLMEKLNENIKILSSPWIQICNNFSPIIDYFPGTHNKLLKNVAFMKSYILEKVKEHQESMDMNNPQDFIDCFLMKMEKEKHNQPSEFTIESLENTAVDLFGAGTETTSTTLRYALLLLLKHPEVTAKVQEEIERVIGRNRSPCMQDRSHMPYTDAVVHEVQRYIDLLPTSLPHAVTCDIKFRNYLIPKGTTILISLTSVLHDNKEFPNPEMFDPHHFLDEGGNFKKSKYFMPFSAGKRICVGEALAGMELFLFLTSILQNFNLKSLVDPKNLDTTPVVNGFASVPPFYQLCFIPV
Procedure, shortened: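 Signal: luciferase luminescence reporting luciferin produced by CYP2C9. Conditions: 10nM enzyme, Luciferin-H 100uM at KM, 25mM KPO4, 37C, 60 min NADPH-driven reaction. Reference: 57uM sulphaphenazole as 100% inhibition.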

[21] = biological target: Cytochrome P450 3A4 (Homo sapiens) (UniProt P08684); assay: qHTS Assay for Inhibitors and Substrates of Cytochrome P450 3A4 (AID 884); note: potency is the fitted concentration of half-maximal effect; nearly all actives have a fitted effect of over 50% in size
Procedure, shortened: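 20 nM human CYP3A4 with 25 uM Luciferin-PPXE (at KM) in 200 mM KPO4, preincubated 10 min with compound; NADPH regeneration started a 60 min RT reaction. Luciferin detected by luminescence, normalized to 57 uM ketoconazole as full inhibition.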

[22] = biological target: Cytochrome P450 2D6 (Homo sapiens) (UniProt P10635); assay: qHTS Assay for Inhibitors and Substrates of Cytochrome P450 2D6 (AID 891); note: potency is the fitted concentration of half-maximal effect; nearly all actives have a fitted effect of over 60% in size
Procedure, shortened: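 Human CYP2D6 (5 nM) with 30 uM Luciferin-ME EGE (at Km) in 100 mM KPO4, compound preincubated 10 min, then NADPH regeneration system for 60 min at room temperature. Luciferin read by luminescence; normalized to 1.43 uM quinidine.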

[23] = measured here: cell count channel max response
[24] = measured here: lipid channel max response

Cc1cc(N[S+](=O)([O-])c2cc3c(cc2Cl)NC(=O)CO3)ccc1Cl
inactive: Potency [1]

c1cncc(CNc2ncnc3ccc(-c4cccnc4)cc23)c1
-4.35%: max response [8, 24]
inactive: Potency [2] > 11.4 µM | Potency [3] > 46 µM | Potency [4] > 46 µM | outcome [5] | outcome [6] | outcome [7] | activity change, negative = inhibition [8] 7.28% | Potency [1] | Potency [9]
-9.9%: max response [8, 23]

COc1cccc(-c2nnc3n2N=C(c2ccc(OC)cc2OC)CS3)c1
inactive: Potency [1]

O=C(Nc1ccc(-c2nc3ccccc3[nH]2)cc1)c1ccc2sccc2c1
inactive: Potency [1]

COc1ccc(C2c3c(ncn(CCCc4ccccc4)c3=N)Oc3ccc4ccccc4c32)cc1OC (stereo not given)
inactive: Potency [1]

CCN(CC)c1ccc(NC(=O)Nc2ccc(C(C)=O)cc2)cc1
inactive: Potency [1]

N=c1c2c(ncn1-c1ccccc1)Oc1ccc3ccccc3c1C2c1ccc2c(c1)OCO2 (stereo not given)
inactive: Potency [1]

Cc1ccc(CNc2cccc(N3CCCCC3)c2)cc1
inactive: Potency [1]

c1cncc(CNc2ccnc(-c3ccc4c(c3)OCO4)n2)c1
active: Potency [11] 0.126 µM | Potency [15] 5.01 µM | Potency [16] 0.0631 µM | Potency [17] 0.1 µM | Potency [18] 0.0447 µM
inactive: Potency [2] > 11.4 µM | activity change, negative = inhibition [10] -20.8% | activity change, negative = inhibition [12] 16% | activity, negative = inhibition [13] -10.6% | Potency [3] > 46 µM | Potency [4] > 46 µM | Potency [14] | Potency [19] | Potency [1] | Potency [9]

Fc1ccc(Nc2nc(-c3ccncc3)nc3ccccc23)cc1F
inactive: Potency [1]

Cc1cccc(CNc2ncnc3ccc(-c4ccc5c(c4)OCO5)cc23)c1
inactive: Potency [2] > 11.4 µM | activity, negative = inhibition [13] -13.6% | Potency [3] > 46 µM | Potency [4] > 46 µM | Potency [14] | outcome [6] | outcome [7] | activity change, negative = inhibition [8] 5.85% | Potency [1] | Potency [9]
-0.18%: max response [8, 24]
-5.17%: max response [8, 23]
active: Potency [11] 0.501 µM | Potency [20] 0.316 µM | Potency [21] 2 µM | Potency [22] 0.501 µM | Potency [15] 5.01 µM

c1nc(NCc2ccc3c(c2)OCO3)c2cc(-c3ccoc3)ccc2n1
inactive: Potency [1]

CC(=O)Nc1sc2c(c1C#N)CCN(C(C)C)C2
inactive: Potency [1]

CN(Cc1ccco1)c1ncnc2ccc(-c3cccnc3)cc12
active: Potency [11] 0.316 µM | Potency [21] 3.98 µM | Potency [15] 7.94 µM
-5.56%: max response [8, 24]
-8.64%: max response [8, 23]
inactive: Potency [2] > 11.4 µM | activity, negative = inhibition [13] -12.5% | Potency [3] > 46 µM | Potency [4] > 46 µM | outcome [5] | Potency [14] | outcome [6] | outcome [7] | activity change, negative = inhibition [8] 2.3% | Potency [19] | Potency [1] | Potency [9]
